{"source": "PubChem BioAssay AID504834", "about": "(National Center for Advancing Translational Sciences (NCATS), 2011)", "note": "The whole screen tested about 320,000 compounds, of which about 22,000 (6.9%) were called active. Inconclusive results (about 27%) are left out. Calls follow the shape of the dose curve; as a rule, active = well fitted inhibition curve with a large enough effect; inconclusive = small, poorly fitted or top-dose-only effect, or another doubt; inactive = no such curve, though single readings can be large or run the other way. What follows is part of a selection rich in actives, with near analogues and random picks from the rest. Where a call stands in place of a potency, no number is given. Potency is read from the fitted curve at half-maximal effect."}
{"assay": "Primary qHTS for delayed death inhibitors of the malarial parasite plastid, 96 hour incubation", "conditions": "P. falciparum luciferase reporter growth; series mostly up to 28.7 µM", "outline": "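Two parasite generations (96 h, 37 C, 5% CO2) of compound exposure in infected erythrocytes (0.05% parasitemia, 2% hematocrit). Luciferase-reporter P. falciparum; decreased luminescence indicates inhibited growth, aimed at apicoplast-acting delayed death.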"}
{"smiles": "O=C(C1CCC1)N1CCN(c2ccccc2)CC1", "Potency": "inactive"}
{"smiles": "COc1ccc(NC(=O)CCC(=O)Nc2nnc(C3CCCCC3)s2)cc1", "Potency": "inactive"}
{"smiles": "COc1cc(C(=O)NCc2cc3cc(Cl)ccc3n2C)cc(OC)c1OC", "Potency": "inactive"}
{"smiles": "Cc1nc(SCC(=O)N2CCc3ccccc3C2)c2c(C)c(C)sc2n1", "Potency": "inactive"}
{"smiles": "CCn1c(SCC(=O)c2ccc3ccccc3c2)nnc1-c1cccs1", "Potency": "inactive"}
{"smiles": "O=C(CSc1nnc(-c2cccs2)n1Cc1ccccc1)N1CCc2ccccc2C1", "Potency": "10.4 µM (active)"}
{"smiles": "CCn1c(Cc2ccc(OC)cc2)nnc1SCC(=O)Nc1ccc(N2CCOCC2)cc1", "Potency": "inactive"}
{"smiles": "CCn1c(SCC(=O)NC2CCCC2)nnc1-c1ccoc1C", "Potency": "inactive"}
{"smiles": "CCN(CC)c1ccc(NC(=O)c2ccc(=O)[nH]c2)cc1S(=O)(=O)Nc1ccc(OC)cc1", "Potency": "9.28 µM (active)"}
{"smiles": "O=C(NNC(=O)c1cccc(S(=O)(=O)Nc2ccc(Cl)cc2)c1)c1ccc(=O)[nH]c1", "Potency": "inactive"}
{"smiles": "COc1ccc(NS(=O)(=O)c2ccc(NC(=O)c3ccc(N(C)S(C)(=O)=O)cc3)cc2)cc1", "Potency": "inactive"}
{"smiles": "Cc1ccc(-c2noc(CNC(=O)c3ccoc3C)n2)cc1", "Potency": "inactive"}
{"smiles": "COc1ccc(C(=O)NC2CC2)cc1OC1CCN(Cc2ccc(SC)cc2)CC1", "Potency": "inactive"}
{"smiles": "O=[N+]([O-])c1ccc(C=Nc2ccc(Cl)cc2Cl)s1", "Potency": "inactive"}
{"smiles": "Cc1ccc2nc(N3C(=O)C(O)=C(C(=O)c4ccco4)C3c3cccc(O)c3)sc2c1", "note": "(stereo not drawn)", "Potency": "9.28 µM (active)"}
{"smiles": "CCC1(c2ccccc2)NC(=O)N(CC(=O)c2ccc3c(c2)OCO3)C1=O", "note": "(stereo not drawn)", "Potency": "inactive"}
{"smiles": "CCOc1ccc(S(=O)(=O)NCCC(=O)N2CCCCCCC2)cc1", "Potency": "inactive"}
{"smiles": "CC(C)CN(C(=O)c1ccc2c(c1)OCO2)C1CCS(=O)(=O)C1", "note": "(stereo not drawn)", "Potency": "inactive"}
{"smiles": "CCc1nn(CCCC(=O)Nc2ccc(C)cc2C)c(=O)c2cc3occc3n12", "Potency": "inactive"}
{"smiles": "CCOc1ccccc1N(CC(=O)Nc1ccccc1C(=O)OC)S(C)(=O)=O", "Potency": "inactive"}
{"smiles": "CNC(=O)COC(=O)c1cc(-c2ccc(OC)cc2)nc2ccccc12", "Potency": "inactive"}
{"smiles": "Cc1ccc(C(=O)N2CCN(C3CCCCC3)CC2)s1", "Potency": "inactive"}
{"smiles": "COc1ccccc1OCCCC(=O)Nc1ccc2c(c1)OCCO2", "Potency": "inactive"}
{"smiles": "Cc1onc(-c2c(F)cccc2Cl)c1C(=O)N(C)CC(=O)Nc1cccc(F)c1", "Potency": "inactive"}
{"smiles": "CN(C(=O)CN1C(=O)CCSc2ccc(S(=O)(=O)N3CCCC3)cc21)c1ccccc1", "Potency": "inactive"}
{"smiles": "CC1Cc2cc(/C(O)=C3\\C(=O)C(=O)N(Cc4cccnc4)C3c3ccccc3F)ccc2O1", "note": "(stereo not drawn)", "Potency": "inactive"}
{"smiles": "Cc1ccc(/C=N/NC(=O)CN2CCN(Cc3ccccc3)CC2)s1", "Potency": "inactive"}
{"smiles": "O=C1NC(c2cccc(Cl)c2)Nc2ccccc21", "note": "(stereo not drawn)", "Potency": "inactive"}
{"smiles": "CCc1noc(C)c1C(=O)Oc1ccc(N(C)S(=O)(=O)c2ccc(C)c(C)c2)cc1", "Potency": "inactive"}
{"smiles": "CCOc1ccc2c(c1)c(=O)c(S(=O)(=O)c1ccc(C)cc1)cn2CC", "Potency": "inactive"}
{"smiles": "CC1CCN(C(=S)NC(=O)c2ccccc2Br)CC1", "Potency": "inactive"}
{"smiles": "Cc1cccc(NC(=S)N2CCC(O)CC2)c1C", "Potency": "inactive"}
{"smiles": "COc1cccc(C(=O)NNC(=O)c2ccccc2Br)c1", "Potency": "inactive"}
{"smiles": "CCC(=O)Nc1cccc(NC(=O)c2cccnc2)c1", "Potency": "13.1 µM (active)"}
{"smiles": "Cc1ccc2[nH]c(=O)c(CN(CCCN(C)C)C(=O)Nc3cccc(Cl)c3)cc2c1", "Potency": "2.94 µM (active)"}
{"smiles": "Cc1ccc(S(=O)(=O)CCC(=O)OCC(=O)N(C)C2CCS(=O)(=O)C2)cc1", "note": "(stereo not drawn)", "Potency": "inactive"}
{"smiles": "Cc1cc(C)cc(NC(=O)CN2C(=O)c3ccccc3C2=O)c1", "Potency": "inactive"}
{"smiles": "CCOc1ccc(NC(=O)COc2ccc(C(=O)N3CCC(C(N)=O)CC3)cc2OC)cc1", "Potency": "inactive"}
{"smiles": "Fc1ccc(CNc2nc3ccccc3n3nnnc23)cc1", "Potency": "14.7 µM (active)"}
{"smiles": "O=C(CCCN=C1NS(=O)(=O)c2ccccc21)OCC(=O)c1ccc(F)c(F)c1", "Potency": "inactive"}
{"smiles": "O=C1Nc2cc(C(=O)N3CCN(c4ccc(F)cc4)CC3)ccc2NC1CSCc1cccc(F)c1", "note": "(stereo not drawn)", "Potency": "inactive"}
{"smiles": "C=CCn1cc(Cl)cc(C(=O)Nc2ccccc2)c1=O", "Potency": "inactive"}
{"smiles": "COc1ccc(S(=O)(=O)N2CCCCC2)cc1NC(=O)C1CC(=O)N(c2ccc3c(c2)OCCO3)C1", "note": "(stereo not drawn)", "Potency": "inactive"}
{"smiles": "O=S(=O)(NCC1CC1)c1ccc(F)c(Cl)c1", "Potency": "inactive"}
{"smiles": "O=C(CCNS(=O)(=O)c1ccccc1C(F)(F)F)Nc1ccncc1", "Potency": "inactive"}
{"smiles": "COCCCNS(=O)(=O)c1cccc(S(=O)(=O)c2cccc(S(=O)(=O)NCCCOC)c2)c1", "Potency": "inactive"}
{"smiles": "O=C(O)C1C2C=CC(C2)C1C(=O)NCc1ccccc1", "note": "(stereo not drawn)", "Potency": "inactive"}
{"smiles": "COc1ccccc1C(=O)NC(=O)COC(=O)C1CC1", "Potency": "inactive"}
{"smiles": "CCOc1cc(CN2CCN(C(=O)CC(C)C)CC2)ccc1OC", "Potency": "inactive"}
{"smiles": "Cc1cccc(OP(=O)(Nc2c(C)n(C)n(-c3ccccc3)c2=O)Oc2cccc(C)c2)c1", "Potency": "inactive"}
{"smiles": "Cc1c(C)n2c(SCC(=O)N3CCCC3)nnc2[nH]c1=O", "Potency": "inactive"}
{"smiles": "CC(=O)N/C(=N/c1nc(C)cc(C)n1)Nc1ccc(F)cc1F", "Potency": "inactive"}
{"smiles": "Cc1cc(C)c(S(=O)(=O)c2cc(F)ccc2C)c(=O)[nH]1", "Potency": "inactive"}
{"smiles": "COc1cccc(CN(C)CC2CCCN(CCc3ccc(Cl)cc3)C2)c1OC", "note": "(stereo not drawn)", "Potency": "2.94 µM (active)"}
{"smiles": "Cc1cc(C)nc(SCC(=O)c2ccc(Cl)cc2)n1", "Potency": "inactive"}
{"smiles": "COc1ccc2c(c1)c1nc3n(c(=O)c1n2CC(=O)Nc1ccccc1)CCS3", "Potency": "inactive"}
{"smiles": "Cc1nc(N2CCN(c3ccccn3)CC2)c2c(C)c(C(=O)Nc3ccc(F)cc3)sc2n1", "Potency": "4.15 µM (active)"}
{"smiles": "Cc1cc(=O)[nH]c(N/N=C/c2c(C)nn(-c3ccccc3Cl)c2Cl)n1", "Potency": "2.94 µM (active)"}
{"smiles": "CCCOC1CCCN(C(=O)c2cc(COc3cncc(Cl)c3)on2)C1", "note": "(stereo not drawn)", "Potency": "inactive"}
{"smiles": "Cc1c(C(=O)N2CCOCC2)[nH]c2ccc(OCc3ccccc3)cc12", "Potency": "inactive"}
{"smiles": "COc1cc(OC)c(NS(=O)(=O)c2cn(C)cn2)cc1Cl", "Potency": "inactive"}
{"smiles": "COCc1ccc(C(=O)NC2CC(C)(C)Cc3c2cnn3-c2ccc(C)cc2)o1", "note": "(stereo not drawn)", "Potency": "inactive"}
{"smiles": "C[N+]1(C)CCOC(O)(c2ccc(-c3ccc(C4(O)C[N+](C)(C)CCO4)cc3)cc2)C1", "note": "(stereo not drawn)", "Potency": "5.86 µM (active)"}
{"smiles": "CCc1nc2sc3c(Cl)ncnc3c2c2c1CCCC2", "Potency": "inactive"}
{"smiles": "COc1ccc(S(=O)(=O)n2cnc3ccccc32)c(C)c1", "Potency": "inactive"}
{"smiles": "CC1CCCCN1C(=S)NCc1ccccc1", "note": "(stereo not drawn)", "Potency": "inactive"}
{"smiles": "COC(=O)c1ccccc1NC(=O)C1CCN(C(=O)N2CCOc3ccccc32)CC1", "Potency": "inactive"}
{"smiles": "CN1C(=O)c2ccc(C(=O)Nc3ccc(Br)cn3)cc2C1=O", "Potency": "inactive"}
{"smiles": "Cc1ccc(NC(=O)CSc2sc3c(O)cc(=O)[nH]c3c2C#N)cc1C", "Potency": "inactive"}
{"smiles": "CCOc1cc(C(=O)N2CCc3cc(OC)c(OC)cc3C2)ccc1OC(F)F", "Potency": "5.86 µM (active)"}
{"smiles": "COC(=O)CNC(=O)c1cc(-c2ccncc2)nc2ccccc12", "Potency": "inactive"}
{"smiles": "COCCn1c(SCC(=O)Nc2ccc3c(c2)CCC3)nc2ccccc2c1=O", "Potency": "inactive"}
{"smiles": "CN1CCN(CCNC(=O)Nc2ccccc2[N+](=O)[O-])CC1", "Potency": "8.28 µM (active)"}
{"smiles": "Cc1cccc(OP(=O)(Oc2cccc(C)c2)OC(c2ccccc2)C(F)(F)F)c1", "note": "(stereo not drawn)", "Potency": "13.1 µM (active)"}
{"smiles": "O=C(CCCN1C(=O)/C(=C/c2cccs2)SC1=S)Nc1ccc(O)cc1", "Potency": "inactive"}
{"smiles": "Cc1ccc(-c2csc(-c3cc(C)on3)n2)cc1", "Potency": "inactive"}
{"smiles": "COc1ccc(N(CC(=O)N2CCCCCC2)S(=O)(=O)c2ccccc2)cc1", "Potency": "inactive"}
{"smiles": "NC(=O)NC(=O)C(OC(=O)CCNS(=O)(=O)c1ccccc1)c1ccccc1", "note": "(stereo not drawn)", "Potency": "inactive"}
{"smiles": "COCCNC(=O)c1ccc2nc(Cc3ccc(OC)c(OC)c3)oc2c1", "Potency": "inactive"}
{"smiles": "O=C(c1ccccc1)c1ccc(C(=O)N2CCN(c3ccccc3)CC2)cc1", "Potency": "inactive"}
{"smiles": "COc1ccc(-c2noc(C(C)NS(=O)(=O)c3ccc(NC(C)=O)cc3)n2)cc1", "note": "(stereo not drawn)", "Potency": "inactive"}
{"smiles": "CCCCCCOC(=O)NCC(O)c1ccccc1", "note": "(stereo not drawn)", "Potency": "inactive"}
{"smiles": "CCCc1c(C(=O)N/N=C(\\C)CCc2ccc(OC)cc2)nnn1-c1nonc1N", "Potency": "inactive"}
{"smiles": "Cc1cc(C)cc(C(=O)NCCN2CCOCC2)c1", "Potency": "inactive"}
{"smiles": "CN(C)S(=O)(=O)c1cccc(C(=O)Nc2cccnc2)c1", "Potency": "3.29 µM (active)"}
{"smiles": "COc1ccc2c(c1)C(C)=CC(C)(C)N2C(=O)Nc1ccccc1", "Potency": "10.4 µM (active)"}
{"smiles": "Cc1cccc(CCNC(=O)Cn2ncc3c([nH]c4ccc(C)cc43)c2=O)c1", "Potency": "inactive"}
{"smiles": "COC(=O)c1sc(NC(=S)NC(=O)c2ccc(C)cc2)nc1C", "Potency": "inactive"}
{"smiles": "Cc1noc(C)c1C(=O)N1CCOCC1", "Potency": "inactive"}
{"smiles": "Cc1noc(C)c1C(=O)NCC1COc2ccccc2O1", "note": "(stereo not drawn)", "Potency": "inactive"}
{"smiles": "CC1CC(C)CN(CCCNC(=O)Cn2ncc3c([nH]c4ccccc43)c2=O)C1", "note": "(stereo not drawn)", "Potency": "inactive"}
{"smiles": "NC(=O)CSc1nnc(NC(=O)c2ccc3ccccc3c2)s1", "Potency": "inactive"}
{"smiles": "COc1ccc(C[C@H]2CN3C(=NC[C@H]3C)N2CCNC(=O)CCC2CCCCC2)cc1", "Potency": "6.57 µM (active)"}
{"smiles": "CCCOc1ccc(NC(=O)C2CCCNC2=O)cc1", "note": "(stereo not drawn)", "Potency": "inactive"}
{"smiles": "O=C(O)CSCC(=O)Nc1ccc(C(F)(F)F)cc1", "Potency": "inactive"}
{"smiles": "O=C(c1ccccc1-c1ccccc1)N1CCOCC1", "Potency": "inactive"}
{"smiles": "CCN(CC(=O)NCc1ccc(Cl)cc1)C(=O)c1c(C)noc1C", "Potency": "inactive"}
{"smiles": "COc1ccc(CCNC(=O)CSc2nc(-c3ccc(OC)c(OC)c3)ccc2C#N)cc1", "Potency": "10.4 µM (active)"}
{"smiles": "CC(=O)c1ccccc1NC(=O)C1CC(=O)N(c2ccc3c(c2)OCCO3)C1", "note": "(stereo not drawn)", "Potency": "inactive"}
{"smiles": "O=C(Nc1nnc(-c2ccc(F)cc2)s1)c1c(F)cccc1Cl", "Potency": "inactive"}
{"smiles": "O=C(Nc1cccc(NC(=O)c2ccccc2[N+](=O)[O-])c1)c1ccccc1Cl", "Potency": "inactive"}
{"smiles": "COc1ccccc1NC(=O)Nc1nc(CC(=O)Nc2ccccc2F)cs1", "Potency": "inactive"}
{"smiles": "COc1ccc(C(=O)N(C)CC(O)c2ccccc2)cc1OC1CCN(C(C)=O)CC1", "note": "(stereo not drawn)", "Potency": "inactive"}
